Assay results from the supplement of paper PMC13380429.
A number with no mark means an inactive call.

tested on: Vero E6 infected with SARS-CoV-2; assay: inhibition of SARS-CoV-2 cytopathic effect; higher = more antiviral protection, active = above 15; details: 8.33 nM; 48 h

Row | SMILES | inhibition of SARS-CoV-2 cytopathic effect [%]
1 | COc1ccccc1N1CCN(CCCCNC(=O)c2ccc(-c3ccc(C(C)=O)cc3)cc2)CC1 | -3.1
2 | Cc1ccc(C(=O)N(CCCN)[C@@H](c2nc3cc(Cl)ccc3c(=O)n2Cc2ccccc2)C(C)C)cc1 [ispinesib] | -1.24
3 | CCCCCCNC(=O)n1cc(F)c(=O)[nH]c1=O [Carmofur] | 0.48
4 | CN1CCN(CCCN2c3ccccc3Sc3ccc(S(=O)(=O)N(C)C)cc32)CC1 [thioproperazine] | 6.36
5 | CC1(C)OC(=O)NC1=O [dimethadione] | -1.5
6 | CN(C(=O)c1c(O)c2ccccc2n(C)c1=O)c1ccccc1 [roquinimex] | 0.29
7 | COc1ccc(CC2NCCc3cc(OC)c(OC)cc32)cc1OC (stereo not given) [tetrahydropapaverine] | 0.89
8 | O=C(Nc1nc2cccc(-c3ccc(CN4CCS(=O)(=O)CC4)cc3)n2n1)C1CC1 [filgotinib] | -1.84
9 | C=CCSCC1Nc2cc(Cl)c(S(N)(=O)=O)cc2S(=O)(=O)N1 (stereo not given) [althiazide] | 0.99
10 | Cc1c(Cl)cccc1S(=O)(=O)Nc1nc(NCCc2ccccc2)nc2c1CN(Cc1ccccc1)CC2 | 1.85
11 | O=C(Nc1ccc(S(=O)(=O)C(F)(F)F)cc1)C1=CCN(c2ncccc2C(F)(F)F)CC1 | -1.04
12 | CCC(=O)NO | 3.18
13 | CCCCCCCCCCCCCCOC(=O)c1cccnc1 [myristyl-nicotinate] | 2.86
14 | CCOC(=O)[C@H]1O[C@@H]1C(=O)N[C@@H](CC(C)C)C(=O)NCCC(C)C [aloxistatin] | -1.01
15 | CCc1cc(-c2[nH]nc(C)c2-c2ccc3c(c2)OCCO3)c(O)cc1O | -1.99
16 | CC1(C)Oc2ccc(C#N)cc2[C@@H](N2CCCC2=O)[C@@H]1O [levcromakalim] | 1.1
17 | CC1(C)[C@@H](OC(=O)CCC(=O)O)CC[C@]2(C)[C@H]3C(=O)C=C4[C@@H]5C[C@@](C)(C(=O)O)CC[C@]5(C)CC[C@@]4(C)[C@]3(C)CC[C@@H]12 | 0.66
18 | CC(C)C[C@H](NC(=O)[C@@H](O)[C@H](N)Cc1ccccc1)C(=O)O [ubenimex] | -0.09
19 | Nc1ncnc2c1C(=O)N(c1ccc([C@H]3CC[C@H](CC(=O)O)CC3)cc1)CCO2 | 2.44
20 | OCc1c[nH]c2ccccc12 [indole-3-carbinol] | 0.47

Row | SMILES | inhibition of SARS-CoV-2 cytopathic effect [%]
21 | CCCCCCCCCCCCCCCC(=O)O[C@@H]1[C@@H](O)[C@@H](O)[C@@H]([C@H](NC(=O)[C@@H]2C[C@@H](CCC)CN2C)[C@H](C)Cl)O[C@@H]1SC [clindamycin-palmitate] | -2.61
22 | Cc1ccccc1N1CCN(S(=O)(=O)C[C@]23CC[C@H](C[C@@H]2NC(=O)[C@@H](N)CCS(C)(=O)=O)C3(C)C)CC1 | 2.09
23 | Cc1nnc(NS(=O)(=O)c2ccc(N)cc2)s1 [sulfamethizole] | 0.33
24 | C[C@@H](NCCCc1cccc(C(F)(F)F)c1)c1cccc2ccccc12 [cinacalcet] | 2.9
25 | CN(C)CCCCSC(=N)N | -3.4
26 | COc1ccc([C@@H]2CC(=O)c3c(O)cc(O[C@@H]4O[C@H](CO)[C@@H](O)[C@H](O)[C@H]4O[C@@H]4O[C@@H](C)[C@H](O)[C@@H](O)[C@H]4O)cc3O2)cc1O [neohesperidin] | 0.62
27 | NC(=O)CC[C@H](N)C(=O)O [L-glutamine] | 2.45
28 | O=C1[C@H](CC[C@H](O)c2ccc(F)cc2)[C@@H](c2ccc(O)cc2)N1c1ccc(F)cc1 [ezetimibe] | 0.64
29 | COC(=O)Nc1nc2cc(SC(C)C)ccc2[nH]1 [methiazole] | 0.55
30 | Nc1nc(F)nc2c1ncn2[C@@H]1O[C@H](COP(=O)(O)O)[C@@H](O)[C@@H]1O [fludarabine-phosphate] | 1.76
31 | CCN1CCC[C@H]1CNC(=O)c1c(O)c(Cl)cc(Cl)c1OC [raclopride] | -4.22
32 | COc1ccc(C2CC(c3ccccc3)=NN2c2ccc(S(N)(=O)=O)cc2)cc1 (stereo not given) | 2.1
33 | Cc1ncc(CO)c(/C=N/NC(=O)c2ccncc2)c1O [pyridoxal-isonicotinoyl-hydrazone] | -0.89
34 | CNC[C@H](O)c1ccc(O)c(O)c1 [epinephrine] | 3.04
35 | Oc1ccc2ccccc2c1 [beta-naphthol] | -1.33
36 | O=C(O)C1=C(CSc2nnnn2CS(=O)(=O)O)CS[C@@H]2[C@H](NC(=O)[C@H](O)c3ccccc3)C(=O)N12 [Cefonicid (sodium)] | -1.09
37 | CC(C)NC(=N)NC(=N)Nc1ccc(Cl)cc1 [proguanil] | 0.28
38 | CCCCC(=O)O[C@H]1CC[C@H]2[C@@H]3CCc4cc(O)ccc4[C@H]3CC[C@]12C | 0.74
39 | CC(CN(C)C)C(C)(O)Cc1ccc(Cl)cc1 (stereo not given) [clobutinol] | 2.65
40 | Cn1cc(C(=O)OCC2CCN(CCNS(C)(=O)=O)CC2)c2ccccc21 | 4.63
